The results in this text go back to PubChem BioAssay (EPA / NIEHS).

Records with an inconclusive call do not appear. The source made the active and inactive calls. Rule for the calls, unless noted: active = hit-call score of the fitted dose curve at least 0.9, where 1 is the maximum; inactive = score below 0.9.

Assay [1] can be described thus: ATG_TGFb_CIS: Attagene CIS-FACTORIAL HepG2 Assay for human Transforming Growth Factor (TGF) (AID 2282967). The settings on record: HepG2 Attagene CIS TGFb reporter, mRNA transcription; actives raise or lower the signal. The method in brief: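 Readout: fluorescently labeled reporter cDNA fragments resolved by capillary electrophoresis after RT-PCR. Transfected HepG2 cells dosed for 24 h; endogenous TF activity at TGFB1-linked cis element; gain or loss fitted relative to DMSO.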

Assay [2] has as its target Nuclear receptor subfamily 1 group I member 3 (Homo sapiens) (UniProt Q14994). Nature of the assay: ATG_CAR_TRANS: Attagene TRANS-FACTORIAL HepG2 Assay for human Constitutive Androstane Receptor (CAR) (AID 2282969; active = hit-call score of the fitted dose curve at least 0.9, where 1 is the maximum;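 note: activators raise reporter mRNA above DMSO so AC50 marks induction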). The settings on record: HepG2 Attagene TRANS-FACTORIAL CAR reporter. In a few lines: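 HepG2 cells transiently transfected with multiplexed GAL4-UAS reporter units expressing chimeric NR-Gal4 proteins; compound exposure 24 h. Reporter mRNA measured by RT-PCR, 6-FAM labelling, HpaI digestion and capillary electrophoresis; gain-of-signal fitted against DMSO baseline.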

In assay [3] the target is X-box-binding protein 1 (Homo sapiens) (UniProt P17861). Nature of the assay: ATG_Xbp1_CIS: Attagene CIS-FACTORIAL HepG2 Assay for human X-box Binding Protein 1 (XBP1) (AID 2282972). Particulars: HepG2 XBP1 cis-element reporter, Attagene multiplex; actives raise or lower the signal. The method in brief: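 HepG2 cells transiently transfected with multiple cis-element reporter units report endogenous TF activity; 24 h exposure, then reporter mRNA measured by RT-PCR, 6-FAM labelling, HpaI digestion and capillary electrophoresis. Bidirectional fitting versus DMSO.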

The nature of assay [4]: ATG_M_19_TRANS: Attagene TRANS-FACTORIAL HepG2 Assay for M19 Transcription Factor (Internal Marker) (AID 2282974; active = hit-call score of the fitted dose curve at least 0.9, where 1 is the maximum). The settings on record: HepG2 Attagene TRANS-FACTORIAL M19 internal marker reporter. In a few lines: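 24 h chemical exposure of transiently transfected HepG2 (MRTU library). RNA → oligo(dT) RT → PCR → 6-FAM labelling → HpaI cut → CE fluorescence. Positive-direction fit vs DMSO baseline; background internal-marker readout.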

Assay [5] concerns the target Glucocorticoid receptor (Homo sapiens) (UniProt P04150). Nature of the assay: ATG_GR_TRANS: Attagene TRANS-FACTORIAL HepG2 Assay for human Glucocorticoid Receptor (GR) (AID 2282978; active = hit-call score of the fitted dose curve at least 0.9, where 1 is the maximum;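 note: activators score as hits since higher reporter transcript over DMSO is fitted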). Particulars: HepG2 Attagene TRANS GR reporter, mRNA transcription. The method in brief:
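Transient MRTU transfection of HepG2 (GAL4-UAS reporters, exogenous NR-GAL4 chimeras), 24 h dosing. Readout: reporter transcript via RT-PCR + capillary electrophoresis fluorescence. Positive direction vs DMSO baseline.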

Assay [6] addresses Bile acid receptor (Homo sapiens) (UniProt Q96RI1). Nature of the assay: ATG_FXR_TRANS: Attagene TRANS-FACTORIAL HepG2 Assay for Farnesoid X Receptor (FXR) (AID 2282979; active = hit-call score of the fitted dose curve at least 0.9, where 1 is the maximum;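 note: hits raise reporter mRNA above DMSO so AC50 marks FXR activation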). Particulars: HepG2 Attagene TRANS FXR-GAL4 reporter transcription. The method in brief: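 Transient transfection of HepG2 with multiplexed GAL4-UAS reporter units; exogenous FXR-GAL4 chimera. Dose 24 h → TriZol RNA → oligo(dT) RT → PCR, 6-FAM primer extension, HpaI cut → CE. Gain vs DMSO.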

A short description of assay [7]: ATG_M_06_TRANS: Attagene TRANS-FACTORIAL HepG2 Assay for M06 Transcription Factor (Internal Marker) (AID 2282983; active = hit-call score of the fitted dose curve at least 0.9, where 1 is the maximum). Particulars: HepG2 Attagene TRANS M06 internal marker reporter. The method in brief: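 Transfect HepG2 with MRTUs → dose compounds 24 h → isolate RNA, oligo(dT) RT → PCR with reporter primers → 6-FAM primer extension → HpaI digest → CE fragment analysis. Positive direction vs DMSO.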

In assay [8] the target is Nuclear receptor subfamily 4 group A member 2 (Homo sapiens) (UniProt P43354). Nature of the assay: ATG_NURR1_TRANS: Attagene TRANS-FACTORIAL HepG2 Assay for human Nuclear Receptor Related Protein 1 (NURR1) (AID 2282985; active = hit-call score of the fitted dose curve at least 0.9, where 1 is the maximum). The settings on record: HepG2 Attagene TRANS reporter, mRNA readout. In a few lines: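 After 24 h chemical dosing, total RNA from transiently transfected HepG2 cells was reverse-transcribed and reporter cDNA PCR-amplified, FAM-labelled and analysed by capillary electrophoresis. Activity fitted in positive direction, DMSO as negative control.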

Assay [9] has as its target Transcriptional activator Myb (Homo sapiens) (UniProt P10242). Nature of the assay: ATG_Myb_CIS: Attagene CIS-FACTORIAL HepG2 Assay for human Myeloblastosis (Myb) Proto-Oncogene Transcription Factor (AID 2282986). Particulars: HepG2 Attagene CIS-FACTORIAL Myb reporter transcription; actives raise or lower the signal. In a few lines: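 HepG2, transient MRTU transfection (cis-element promoters, endogenous TF activity), 24 h compound exposure. Readout: reporter mRNA via RT-PCR, 6-FAM labeling, HpaI digest, capillary electrophoresis. Gain/loss fit vs DMSO.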

For assay [10], the target named is Nuclear respiratory factor 1 (Homo sapiens) (UniProt Q16656). Nature of the assay: ATG_NRF1_CIS: Attagene CIS-FACTORIAL HepG2 Assay for human Nuclear Respiratory Factor 1 (NRF1) Orphan Gene (AID 2282987). Particulars: HepG2 NRF1 cis-element reporter, Attagene multiplex; actives raise or lower the signal. In a few lines:
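Endogenous NRF1-driven reporter transcription measured in transiently transfected human HepG2 liver cells. Readout: reporter mRNA by RT-PCR and capillary electrophoresis with fluorescence detection, 24 h post-dosing. Gain or loss of signal fitted relative to DMSO baseline.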

The nature of assay [11]: ATG_NFI_CIS: Attagene CIS-FACTORIAL HepG2 Assay for human Nuclear Factor I (NFI) (AID 2282989). The settings on record: HepG2 cis-regulatory reporter, NFI response element transcription; actives raise or lower the signal. The method in brief:
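Read-out: reporter mRNA via RT-PCR plus capillary electrophoresis with fluorescence detection. Transiently transfected HepG2 (endogenous TF activity on cis promoters), 24 h compound exposure; gain or loss of signal fitted against DMSO.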

For assay [12], the target named is Myc proto-oncogene protein (Homo sapiens) (UniProt P01106). Nature of the assay: ATG_Myc_CIS: Attagene CIS-FACTORIAL HepG2 Assay for human Myelocytomatosis (Myc) Proto-Oncogene Transcription Factor (AID 2282990). The settings on record: HepG2, Attagene cis-reporter transcription factor activity; actives raise or lower the signal. The method in brief:
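HepG2 cells transiently transfected with multiple cis-promoter-driven reporter transcription units, so endogenous TF activity is read. After 24 h compound exposure, reporter mRNA was quantified by RT-PCR, 6-FAM labelling, HpaI digestion and capillary electrophoresis; bidirectional fit versus DMSO.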

Assay [13] can be described thus: ATG_VDRE_CIS: Attagene CIS-FACTORIAL HepG2 Assay for human Vitamin D Receptor Element (VDRE) (AID 2282968). Particulars: HepG2 VDRE cis-reporter transcription, actives raise or lower the signal. In a few lines: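 RT-PCR/CE readout of reporter mRNA; HepG2, transient transfection, 24 h dosing; DMSO baseline; bidirectional analysis.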
The target of assay [14] is Estrogen receptor (Homo sapiens) (UniProt P03372). Nature of the assay: ATG_ERa_TRANS: Attagene TRANS-FACTORIAL HepG2 Assay for human Estrogen Receptor alpha (ERa) (AID 2282970; active = hit-call score of the fitted dose curve at least 0.9, where 1 is the maximum). The settings on record: HepG2 Attagene TRANS ERa GAL4 reporter, mRNA. The method in brief: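 Human liver HepG2, transient transfection of multiple GAL4-UAS reporter units; TRANS format (exogenous NR-Gal4 chimera). 24 h dosing. Readout: reporter mRNA, RT-PCR, 6-FAM primer extension, HpaI digest, capillary electrophoresis. Positive direction vs DMSO.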

Assay [15] in a line: ATG_M_32_TRANS: Attagene TRANS-FACTORIAL HepG2 Assay for M32 Transcription Factor (Internal Marker) (AID 2282984; active = hit-call score of the fitted dose curve at least 0.9, where 1 is the maximum;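 note: transcript level of a background control reporter unit measured by RT-PCR and capillary electrophoresis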). Particulars: HepG2 Attagene TRANS M32 internal marker reporter. In a few lines: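 Human hepatoma HepG2, transient MRTU transfection, 24 h treatment. RNA → RT-PCR → fluorescent primer extension → HpaI digest (2 h, 37 C) → CE. Positive-direction fit vs DMSO.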
In assay [16] the target is Oxysterols receptor LXR-beta (Homo sapiens) (UniProt P55055). Nature of the assay: ATG_LXRb_TRANS: Attagene TRANS-FACTORIAL HepG2 Assay for human Liver X Receptor beta (LXRb) (AID 2282981; active = hit-call score of the fitted dose curve at least 0.9, where 1 is the maximum). Particulars: HepG2 Attagene TRANS GAL4-LXRb reporter, mRNA. In a few lines: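 In this TRANS format, exogenous chimeric NR-Gal4 protein activity, not endogenous factors, drives reporter expression in transfected human HepG2 cells. Exposure lasted 24 h; reporter mRNA was read by fluorescent capillary electrophoresis.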

Assay [17] addresses Hepatocyte nuclear factor 4-alpha (Homo sapiens) (UniProt P41235). Nature of the assay: ATG_HNF4a_TRANS: Attagene TRANS-FACTORIAL HepG2 Assay for human Hepatocyte Nuclear Factor 4 alpha (HNF4a) (AID 2282982; active = hit-call score of the fitted dose curve at least 0.9, where 1 is the maximum). The settings on record: HepG2 HNF4a transactivation reporter, mRNA readout. The method in brief: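 Cells used were human HepG2, transiently carrying GAL4-UAS reporter units read out against exogenous NR-GAL4 chimeras. Reporter transcript levels after 24 h dosing were quantified by fluorescent RT-PCR and capillary electrophoresis.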

For assay [18], the target named is Estrogen-related receptor gamma (Homo sapiens) (UniProt P62508). Nature of the assay: ATG_ERRg_TRANS: Attagene TRANS-FACTORIAL HepG2 Assay for human Estrogen-Related Receptor gamma (ERRg) (AID 2282977; active = hit-call score of the fitted dose curve at least 0.9, where 1 is the maximum;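 note: hits increase reporter signal over DMSO so potencies reflect activators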). Particulars: HepG2 Attagene TRANS reporter, ERRg transactivation. The method in brief: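 HepG2 cells transiently transfected with multiplexed GAL4-UAS reporter units driven by chimeric NR-Gal4 proteins; 24 h exposure. Reporter mRNA quantified by RT-PCR, fluorescent labelling, HpaI digestion and capillary electrophoresis; gain of signal vs DMSO.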
Estrogen-related receptor gamma (Homo sapiens), sequence (P62508 whole entry, looked up, the tested form may be a part): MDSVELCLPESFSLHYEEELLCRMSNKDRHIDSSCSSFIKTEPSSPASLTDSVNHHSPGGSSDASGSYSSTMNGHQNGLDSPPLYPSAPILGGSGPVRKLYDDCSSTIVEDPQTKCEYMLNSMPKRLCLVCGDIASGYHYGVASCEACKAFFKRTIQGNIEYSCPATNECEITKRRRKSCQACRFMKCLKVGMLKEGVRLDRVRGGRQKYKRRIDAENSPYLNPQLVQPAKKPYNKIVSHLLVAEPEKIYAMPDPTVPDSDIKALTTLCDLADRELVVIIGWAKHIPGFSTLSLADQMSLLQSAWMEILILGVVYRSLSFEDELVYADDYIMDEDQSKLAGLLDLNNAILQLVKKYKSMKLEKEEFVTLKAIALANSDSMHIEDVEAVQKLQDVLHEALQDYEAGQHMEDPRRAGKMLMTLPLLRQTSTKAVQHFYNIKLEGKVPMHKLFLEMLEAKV

Glucocorticoid receptor (Homo sapiens), sequence (P04150 whole entry, looked up, the tested form may be a part): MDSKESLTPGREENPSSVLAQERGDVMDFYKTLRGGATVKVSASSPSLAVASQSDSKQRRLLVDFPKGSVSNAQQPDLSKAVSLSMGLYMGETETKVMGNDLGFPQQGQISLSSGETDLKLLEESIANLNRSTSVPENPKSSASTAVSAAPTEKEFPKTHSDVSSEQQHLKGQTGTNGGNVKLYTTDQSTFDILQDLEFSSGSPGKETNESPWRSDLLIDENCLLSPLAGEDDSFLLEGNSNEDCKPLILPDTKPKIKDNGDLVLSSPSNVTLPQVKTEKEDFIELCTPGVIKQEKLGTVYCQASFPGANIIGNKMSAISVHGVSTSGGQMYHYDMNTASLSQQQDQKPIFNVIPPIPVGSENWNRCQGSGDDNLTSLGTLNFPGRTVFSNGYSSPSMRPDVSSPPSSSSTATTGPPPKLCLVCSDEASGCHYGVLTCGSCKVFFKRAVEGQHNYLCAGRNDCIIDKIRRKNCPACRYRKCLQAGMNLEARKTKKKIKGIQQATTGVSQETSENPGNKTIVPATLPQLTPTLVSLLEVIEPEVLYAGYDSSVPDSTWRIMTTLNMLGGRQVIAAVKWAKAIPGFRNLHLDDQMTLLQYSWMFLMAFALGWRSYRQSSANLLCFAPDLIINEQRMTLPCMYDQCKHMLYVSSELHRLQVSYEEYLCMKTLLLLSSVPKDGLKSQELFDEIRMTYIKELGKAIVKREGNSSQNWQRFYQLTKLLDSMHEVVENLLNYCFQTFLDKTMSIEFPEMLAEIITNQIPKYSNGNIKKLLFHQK
Myc proto-oncogene protein (Homo sapiens), sequence (P01106 whole entry, looked up): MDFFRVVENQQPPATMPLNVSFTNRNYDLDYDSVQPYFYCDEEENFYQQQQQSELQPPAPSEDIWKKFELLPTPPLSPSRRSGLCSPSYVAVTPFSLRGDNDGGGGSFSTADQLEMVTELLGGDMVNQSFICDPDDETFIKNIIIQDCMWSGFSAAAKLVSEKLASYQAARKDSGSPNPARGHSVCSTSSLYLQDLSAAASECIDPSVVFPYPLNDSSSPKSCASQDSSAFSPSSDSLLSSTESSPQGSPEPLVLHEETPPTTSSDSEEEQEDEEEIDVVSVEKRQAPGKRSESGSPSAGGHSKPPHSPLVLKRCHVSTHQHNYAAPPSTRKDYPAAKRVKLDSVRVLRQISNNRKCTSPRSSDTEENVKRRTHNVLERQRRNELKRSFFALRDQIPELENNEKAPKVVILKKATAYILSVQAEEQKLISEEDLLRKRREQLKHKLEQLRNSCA
Bile acid receptor (Homo sapiens), sequence (Q96RI1 whole entry, looked up, the tested form may be a part): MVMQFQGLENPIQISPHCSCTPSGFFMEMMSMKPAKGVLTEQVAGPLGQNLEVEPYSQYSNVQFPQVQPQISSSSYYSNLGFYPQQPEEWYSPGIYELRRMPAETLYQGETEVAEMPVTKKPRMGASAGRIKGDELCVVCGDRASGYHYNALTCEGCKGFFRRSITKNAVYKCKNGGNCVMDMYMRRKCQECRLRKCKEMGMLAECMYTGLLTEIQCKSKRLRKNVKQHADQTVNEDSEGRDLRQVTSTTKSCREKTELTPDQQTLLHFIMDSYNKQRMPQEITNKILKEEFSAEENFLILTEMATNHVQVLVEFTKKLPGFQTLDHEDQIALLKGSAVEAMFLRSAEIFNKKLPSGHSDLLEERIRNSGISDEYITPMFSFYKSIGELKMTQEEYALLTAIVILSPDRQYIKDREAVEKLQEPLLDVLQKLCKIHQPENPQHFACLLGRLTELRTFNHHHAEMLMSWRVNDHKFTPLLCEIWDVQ
Nuclear respiratory factor 1 (Homo sapiens), sequence (Q16656 whole entry, looked up): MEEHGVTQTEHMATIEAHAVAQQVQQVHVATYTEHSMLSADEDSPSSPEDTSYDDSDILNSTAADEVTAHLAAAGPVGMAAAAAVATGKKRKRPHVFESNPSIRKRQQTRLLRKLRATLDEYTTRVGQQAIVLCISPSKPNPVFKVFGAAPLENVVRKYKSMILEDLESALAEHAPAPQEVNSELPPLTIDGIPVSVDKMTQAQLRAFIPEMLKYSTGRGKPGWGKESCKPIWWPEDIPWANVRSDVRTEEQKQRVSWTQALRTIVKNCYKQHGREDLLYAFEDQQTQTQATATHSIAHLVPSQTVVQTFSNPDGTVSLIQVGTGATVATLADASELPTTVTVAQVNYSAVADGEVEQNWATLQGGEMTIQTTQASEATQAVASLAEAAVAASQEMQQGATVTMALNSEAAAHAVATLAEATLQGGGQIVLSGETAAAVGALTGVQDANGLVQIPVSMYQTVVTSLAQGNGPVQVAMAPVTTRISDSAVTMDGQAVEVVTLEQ
X-box-binding protein 1 (Homo sapiens), sequence (P17861 whole entry, looked up): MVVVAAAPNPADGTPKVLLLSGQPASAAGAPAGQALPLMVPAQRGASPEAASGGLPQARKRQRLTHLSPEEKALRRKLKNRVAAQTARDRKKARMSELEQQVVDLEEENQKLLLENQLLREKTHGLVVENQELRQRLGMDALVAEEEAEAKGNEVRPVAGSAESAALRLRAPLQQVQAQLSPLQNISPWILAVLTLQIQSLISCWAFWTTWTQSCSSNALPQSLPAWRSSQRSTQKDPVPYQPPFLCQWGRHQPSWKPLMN
Nuclear receptor subfamily 1 group I member 3 (Homo sapiens), sequence (Q14994 whole entry, looked up, the tested form may be a part): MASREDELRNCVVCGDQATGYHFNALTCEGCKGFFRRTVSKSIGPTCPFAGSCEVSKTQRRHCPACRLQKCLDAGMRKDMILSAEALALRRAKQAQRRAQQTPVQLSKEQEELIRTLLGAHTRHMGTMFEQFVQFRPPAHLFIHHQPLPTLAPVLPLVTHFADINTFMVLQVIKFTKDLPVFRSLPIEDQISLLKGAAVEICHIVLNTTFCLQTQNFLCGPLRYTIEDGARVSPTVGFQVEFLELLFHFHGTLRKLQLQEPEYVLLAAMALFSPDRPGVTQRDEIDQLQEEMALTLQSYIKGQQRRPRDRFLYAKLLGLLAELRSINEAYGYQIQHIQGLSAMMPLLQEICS
Transcriptional activator Myb (Homo sapiens), sequence (P10242 whole entry, looked up): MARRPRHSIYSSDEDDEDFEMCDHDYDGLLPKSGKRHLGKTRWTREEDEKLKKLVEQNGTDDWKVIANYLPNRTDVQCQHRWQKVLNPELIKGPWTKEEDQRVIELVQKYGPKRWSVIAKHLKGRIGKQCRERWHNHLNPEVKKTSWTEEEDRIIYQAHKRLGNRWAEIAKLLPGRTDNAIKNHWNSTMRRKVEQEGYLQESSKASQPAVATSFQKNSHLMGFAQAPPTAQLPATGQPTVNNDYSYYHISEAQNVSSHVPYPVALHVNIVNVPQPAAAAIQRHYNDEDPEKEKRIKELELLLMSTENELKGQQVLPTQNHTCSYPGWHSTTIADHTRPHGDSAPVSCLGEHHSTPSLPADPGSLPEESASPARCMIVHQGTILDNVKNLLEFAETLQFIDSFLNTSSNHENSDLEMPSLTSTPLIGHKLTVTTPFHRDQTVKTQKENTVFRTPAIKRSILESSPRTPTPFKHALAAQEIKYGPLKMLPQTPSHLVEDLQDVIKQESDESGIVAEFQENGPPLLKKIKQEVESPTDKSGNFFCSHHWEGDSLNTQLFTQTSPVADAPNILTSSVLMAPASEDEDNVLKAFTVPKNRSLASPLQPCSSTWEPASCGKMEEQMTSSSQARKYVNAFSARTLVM
Nuclear receptor subfamily 4 group A member 2 (Homo sapiens), sequence (P43354 whole entry, looked up): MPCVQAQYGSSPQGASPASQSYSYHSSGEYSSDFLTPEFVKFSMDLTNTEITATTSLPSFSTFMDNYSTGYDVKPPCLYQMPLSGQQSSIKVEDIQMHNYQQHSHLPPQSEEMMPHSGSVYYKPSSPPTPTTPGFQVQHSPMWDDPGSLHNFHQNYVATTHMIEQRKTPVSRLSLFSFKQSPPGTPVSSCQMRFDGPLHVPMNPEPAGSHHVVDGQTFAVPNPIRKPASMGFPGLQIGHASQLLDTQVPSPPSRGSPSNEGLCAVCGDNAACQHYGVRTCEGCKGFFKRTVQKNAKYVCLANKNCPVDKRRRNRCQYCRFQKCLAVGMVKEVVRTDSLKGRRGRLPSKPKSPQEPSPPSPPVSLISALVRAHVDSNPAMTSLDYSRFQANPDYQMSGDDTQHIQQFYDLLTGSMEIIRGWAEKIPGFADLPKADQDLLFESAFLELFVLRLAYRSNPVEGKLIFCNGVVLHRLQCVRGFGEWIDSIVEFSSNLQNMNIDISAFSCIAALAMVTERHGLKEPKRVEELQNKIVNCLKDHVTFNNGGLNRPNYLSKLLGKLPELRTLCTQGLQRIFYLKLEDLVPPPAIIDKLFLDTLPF
Oxysterols receptor LXR-beta (Homo sapiens), sequence (P55055 whole entry, looked up, the tested form may be a part): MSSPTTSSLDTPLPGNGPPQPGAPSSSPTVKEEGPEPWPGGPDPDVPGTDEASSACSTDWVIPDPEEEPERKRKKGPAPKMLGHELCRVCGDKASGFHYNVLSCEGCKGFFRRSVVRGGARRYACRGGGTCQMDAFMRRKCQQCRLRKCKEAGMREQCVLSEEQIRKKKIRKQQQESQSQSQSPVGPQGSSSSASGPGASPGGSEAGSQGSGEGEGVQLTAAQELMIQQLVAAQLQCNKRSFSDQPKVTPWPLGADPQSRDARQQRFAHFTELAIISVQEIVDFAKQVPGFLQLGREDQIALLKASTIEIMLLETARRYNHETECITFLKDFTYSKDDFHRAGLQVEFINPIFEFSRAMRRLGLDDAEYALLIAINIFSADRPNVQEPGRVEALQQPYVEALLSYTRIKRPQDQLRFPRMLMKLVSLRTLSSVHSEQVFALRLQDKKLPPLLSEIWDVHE

Turning to `Cc1cc(Cc2ccc(N)c(C)c2)ccc1N`, the outcome in assay [1], in [2], in [3], in assay [4], in assay [5] and in assay [6] was inactive. The molecule was classed as inactive in [7], in assay [8], in assay [9], in assay [10], in [11] and in assay [12].
In the case of `CCC(C)N(C)C(=O)c1cc2ccccc2c(-c2ccccc2Cl)n1` (configuration not stated), the molecule was called inactive in assay [1], in assay [14], in assay [3], in [4], in assay [15] and in [8]. In addition, the molecule was classed as inactive in [9], in assay [11] and in assay [12]. Further, the values for the AC50 in assay [13] and in [10] were 1.54 µM (active) and 63 µM (active), respectively.
`O=C1OC(c2ccc(O)cc2)(c2ccc(O)cc2)c2ccccc21`: the outcome in assay [1], in [4], in assay [9] and in assay [10] was inactive. For the same molecule, the AC50 (in general, the midpoint of the concentration-response curve, whichever way the signal moves) is 30 µM (active) in [3], 22.8 µM (active) in assay [11] and 180 µM (active) in assay [12].
With `CCCCC(CC)COC(=O)CCCCCCCC(=O)OCC(CC)CCCC` (configuration not stated), the molecule was called inactive in [1], in assay [2], in assay [3], in assay [5], in [6] and in assay [16]. The outcome in [7], in [8], in [9], in assay [10], in assay [11] and in assay [12] was inactive.
Consider `CCCCC(CC)CO` (configuration not stated), for which the molecule was called inactive in [1], in assay [13], in assay [2], in [3], in assay [5] and in assay [6]. Also, the call in assay [16], in [17], in assay [7], in [8], in assay [9] and in [10] was inactive. In addition, the result in assay [11] and in assay [12] was inactive.
As to `CCCC(=O)O`, the call in assay [1], in assay [2], in assay [3], in [4], in [18] and in assay [17] was inactive. Besides, the molecule was called inactive in [8], in assay [9], in assay [10], in assay [11] and in [12].
